In PubChem BioAssay (NCI):
Values joined by “and” are separate entries in the source; they are usually repeats but may differ in a detail not shown here. Equal values may be shown once. The panel holds about 83,000 compounds, 20% with a hit somewhere; the sample as a whole holds those more often.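 Percent growth is the endpoint: 0 to 100 indicates growth inhibition (40 means 60% inhibition), 0 means no net growth, and negative values indicate cell death.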 Active and inactive are the calls of the source. How the source made its calls: active means growth percent below 10; inactive means the rest.

Key:
Experiment in all cases: NCI-60 one-dose screen, 48 h (100 = growth as untreated, 0 = no growth, -100 = all killed)
SK-MEL-2 melanoma = conditions: 10 µM unless noted
EKVX NSCLC = conditions: 10 µM
SN12C renal = conditions: 10 µM unless noted
UO-31 renal = conditions: 10 µM unless noted
TK-10 renal = test system: TK-10 renal
ACHN renal = conditions: 10 µM unless noted
CAKI-1 renal = conditions: 10 µM unless noted
A498 renal = conditions: 10 µM unless noted
CCRF-CEM leukemia = conditions: 10 µM
MOLT-4 leukemia = conditions: 10 µM unless noted

Measured: growth

CC1CCC(C(C)C)C(NNC(N)=O)C1 (stereo unspecified)
inactive: SK-MEL-2 melanoma 107% | EKVX NSCLC 101% | SN12C renal 101% | UO-31 renal 86.6% | TK-10 renal; 10 µM unless noted 105% | ACHN renal 110% | CAKI-1 renal 98.9% | A498 renal 102% | CCRF-CEM leukemia 106% | MOLT-4 leukemia 113%

CC1CCC2(C(=O)O)CCC3(C)C(=CCC4C5(C)CCC(O)C(C)(C)C5CCC43C)C2C1C (stereo unspecified)
-22.1% (active) and 35.8% (inactive): CCRF-CEM leukemia
inactive: SK-MEL-2 melanoma 82.5% and 86.8% | EKVX NSCLC 74% and 70.8% | SN12C renal 79.3% and 99.7% | TK-10 renal; 10 µM 90.6% and 88.5% | ACHN renal 57.7% and 76.2% | CAKI-1 renal 40.4% and 90.8% | A498 renal 103%
5.91% (active) and 55.4% (inactive): UO-31 renal
-11.8% (active) and 84.5% (inactive): MOLT-4 leukemia
active: TK-10 renal; 100 µM -77.6% and -96.8%

NN1CCOC(c2ccccc2)C1 (stereo unspecified)
inactive: SK-MEL-2 melanoma 110% | EKVX NSCLC 115% | SN12C renal 102% | UO-31 renal 71.4% | TK-10 renal; 10 µM unless noted 122% | ACHN renal 99.1% | CAKI-1 renal 109% | A498 renal 107% | CCRF-CEM leukemia 99.3% | MOLT-4 leukemia 76.1%

CN(C)c1ccc(/C=C\C(=O)c2ccccc2)cc1
inactive: SK-MEL-2 melanoma 93.3% and 91.9% and 72.1% | EKVX NSCLC 105% | SN12C renal 95.6% and 98.8% and 95% | UO-31 renal 74.5% and 69.4% and 63.9% | TK-10 renal; 10 µM unless noted 76.6% and 79% and 70.5% | ACHN renal 99.4% and 101% | CAKI-1 renal 86.9% and 93.8% | A498 renal 91.8% and 71.8% and 102% | CCRF-CEM leukemia 70.4% and 65% and 74% | MOLT-4 leukemia 74.5% and 85.3% and 72.2%

Cc1cc(-c2ccc(N=Nc3ccc4c(S(=O)(=O)O)cc(S(=O)(=O)O)c(N)c4c3O)c(C)c2)ccc1N=Nc1ccc2c(S(=O)(=O)O)cc(S(=O)(=O)O)c(N)c2c1O
inactive: SK-MEL-2 melanoma 112% | EKVX NSCLC 86.6% | SN12C renal 99.1% | UO-31 renal 74.1% | TK-10 renal; 10 µM unless noted 112% | ACHN renal 91.6% | CAKI-1 renal 86.9% | A498 renal 103% | CCRF-CEM leukemia 85.7%

CN1CNC(=O)NC1
inactive: SK-MEL-2 melanoma 114% | EKVX NSCLC 97.3% | SN12C renal 105% and 102% | UO-31 renal 98.5% and 87.6% | TK-10 renal; 10 µM unless noted 112% and 115% | ACHN renal 113% and 107% | CAKI-1 renal 98.5% and 106% | A498 renal 100% and 72.4% | CCRF-CEM leukemia 108% and 91.3% | MOLT-4 leukemia 99.9% and 85.2%

O=C1OC(C(O)C(O)CO)C(O)=C1O (stereo unspecified)
inactive: SK-MEL-2 melanoma 92.9% and 101% | EKVX NSCLC 110% and 99.5% | SN12C renal 107% and 101% | UO-31 renal 104% and 94.2% | TK-10 renal; 10 µM unless noted 124% and 100% | ACHN renal 105% and 103% | CAKI-1 renal 104% and 102% | A498 renal 129% and 116% | CCRF-CEM leukemia 102% and 101% | MOLT-4 leukemia 121% and 105%

CC(=O)OCC1OC(OC(C)=O)C(OC(C)=O)C(OC(C)=O)C1OC(C)=O (stereo unspecified)
inactive: SK-MEL-2 melanoma 109% and 111% | EKVX NSCLC 99.7% | SN12C renal 104% and 105% | UO-31 renal 79.8% and 94.2% | TK-10 renal; 10 µM unless noted 110% and 106% | ACHN renal 96.4% and 105% | CAKI-1 renal 97.1% and 100% | A498 renal 112% and 85.9% | CCRF-CEM leukemia 95.2% and 110% | MOLT-4 leukemia 98.9% and 99.9%

O=[N+]([O-])c1cccc(SSc2cccc([N+](=O)[O-])c2)c1
inactive: SK-MEL-2 melanoma 98.5% | EKVX NSCLC 106% | SN12C renal 93.7% | UO-31 renal 86.5% | TK-10 renal; 10 µM unless noted 109% | ACHN renal 99.5% | CAKI-1 renal 103% | A498 renal 119% | CCRF-CEM leukemia 50.6% | MOLT-4 leukemia 82.1%

CCCCNc1ccc(Nc2ccccc2)cc1
inactive: SK-MEL-2 melanoma 87.3% | EKVX NSCLC 37% | SN12C renal 71.9% | UO-31 renal 86.6% | TK-10 renal; 10 µM unless noted 73.6% | ACHN renal 77.6% | CAKI-1 renal 94.6% | A498 renal 82.7% | CCRF-CEM leukemia 24.5% | MOLT-4 leukemia 84.6%

O=CN1CCCCC1
inactive: SK-MEL-2 melanoma 125% | EKVX NSCLC 94.9% | SN12C renal 104% | UO-31 renal 97.2% | TK-10 renal; 10 µM unless noted 125% | ACHN renal 109% | CAKI-1 renal 96.9% | A498 renal 84.1% | CCRF-CEM leukemia 115% | MOLT-4 leukemia 121%

CC1=C/C(O)CC(=O)Cc2nc(co2)C(=O)N2CCC=C2C(=O)OC(C(C)C)C(C)/C=C\C(=O)NC/C=C\1 (stereo unspecified)
inactive: SK-MEL-2 melanoma 21.8% | EKVX NSCLC 90.2% | SN12C renal 87.9% | UO-31 renal 75.1% | TK-10 renal; 10 µM unless noted 127% | ACHN renal 86.2% | CAKI-1 renal 81% | A498 renal 90.9% | CCRF-CEM leukemia 37% | MOLT-4 leukemia 77.4%

COc1ccc2cc1Oc1ccc(cc1)C[C@H]1c3cc(c(OC)cc3CCN1C)Oc1c(OC)c(OC)cc3c1[C@H](C2)N(C)CC3
inactive: SK-MEL-2 melanoma 131% | EKVX NSCLC 80.5% | SN12C renal 82.2% | TK-10 renal; 10 µM 76.7% | TK-10 renal; 100 µM 71.7% and 56.9% | ACHN renal 74.1% | CAKI-1 renal 68.9% | A498 renal 72.1% | MOLT-4 leukemia 28.2%
active: UO-31 renal 3.4% | CCRF-CEM leukemia 3.76%

CC(C)NC(=O)N/C=C(\C#N)C(N)=O
inactive: SK-MEL-2 melanoma 101% | EKVX NSCLC 97.2% | SN12C renal 99.1% | UO-31 renal 87.8% | TK-10 renal; 10 µM unless noted 99.7% | ACHN renal 94.8% | CAKI-1 renal 81.5% | A498 renal 112% | CCRF-CEM leukemia 114% | MOLT-4 leukemia 106%

C#CCOC(=O)Nc1ccccc1
inactive: SK-MEL-2 melanoma 109% | EKVX NSCLC 99.1% | SN12C renal 101% | UO-31 renal 97.7% | TK-10 renal; 10 µM unless noted 103% | ACHN renal 114% | CAKI-1 renal 98% | A498 renal 75.2% | CCRF-CEM leukemia 112% | MOLT-4 leukemia 104%

O=c1[nH]cnc2c1ncn2C1OC(CO)C(O)C1O (stereo unspecified)
inactive: SK-MEL-2 melanoma 110% | EKVX NSCLC 123% and 107% and 93.1% | SN12C renal 99.8% and 121% and 96.1% | UO-31 renal 113% and 102% and 55.3% | TK-10 renal; 10 µM unless noted 113% and 114% and 106% | ACHN renal 116% and 109% and 105% | CAKI-1 renal 113% and 95.3% and 63.4% | A498 renal 116% and 129% and 113% | CCRF-CEM leukemia 99.5% and 90.3% and 69.9% | MOLT-4 leukemia 93% and 76% and 105%

Nc1ccc2c(O)cc(S(=O)(=O)O)cc2c1
inactive: SK-MEL-2 melanoma 108% and 92.1% | EKVX NSCLC 102% and 110% | SN12C renal 95.4% and 86.9% | UO-31 renal 69.5% and 63.5% | TK-10 renal; 10 µM unless noted 94.4% and 143% | ACHN renal 95.8% and 92.8% | CAKI-1 renal 87.1% | A498 renal 102% and 100% | CCRF-CEM leukemia 74.6% | MOLT-4 leukemia 87.3% and 92.5%

NC1CCC(C(=O)O)CC1 (stereo unspecified)
inactive: SK-MEL-2 melanoma 104% and 102% | EKVX NSCLC 103% and 105% | SN12C renal 97% and 103% | UO-31 renal 105% and 87% | TK-10 renal; 10 µM unless noted 97.7% and 102% | ACHN renal 106% and 105% | CAKI-1 renal 96.7% and 90.7% | A498 renal 94.7% and 86.6% | CCRF-CEM leukemia 80.9% and 79.5% | MOLT-4 leukemia 107% and 98%

O=C1c2c(O)ccc(O)c2C(=O)c2c(NCCNCCO)ccc(NCCNCCO)c21
active: SK-MEL-2 melanoma -87.6% and -70.5% | EKVX NSCLC -17.7% and -29.5% | SN12C renal -45.7% and -49.7% | UO-31 renal -63.5% and -53.9% | TK-10 renal; 10 µM unless noted -35% and -7% | ACHN renal -52.9% and -45.2% | CAKI-1 renal -17.2% and -31% | A498 renal -80.1% | CCRF-CEM leukemia -24.9% and -30.9% | MOLT-4 leukemia 2.98% and -18.1%
